Experimental data reported in PubChem BioAssay (Tox21).
“And” between values parts separate entries of the source, which are not always exact repeats. Equal entries are not always repeated. Inconclusive results are not listed. The source made the active and inactive calls. Unless noted, calls come from the whole dose curve; as a rule, active = well fitted curve in the direction sought with a large enough effect in the repeat runs; inconclusive = weak or mixed curves; inactive = no such curve, though single readings can be large; an effect the other way counts as inactive or inconclusive.

Key:
[1] = qHTS assay to identify aromatase inhibitors - cell viability counter screen (AID 743084); details: MCF-7 aro ERE viability, CellTiter-Fluor, 24 h; series mostly up to 70.3 µM;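 note: cells stimulated with testosterone during compound exposure; nearly all actives have a fitted effect of over 55% in size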; note: potency is the fitted concentration of half-maximal effect
[2] = molecular target: Aryl hydrocarbon receptor (Homo sapiens) (UniProt P35869); test: qHTS assay to identify small molecule that activate the aryl hydrocarbon receptor (AhR) signaling pathway (AID 743085); details: HepG2 AhR-luc (HG2L7.5c1), luciferase, 24 h; series mostly up to 70.3 µM; note: nearly all actives have a fitted effect of over 15% in size; note: potency is the fitted concentration of half-maximal effect;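 for activation: HG2L7.5c1 human HepG2 liver cells with stably integrated DRE-driven firefly reporter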
Method in brief: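 Steps: seed HepG2-AhR-luc cells; allow 5 h at 37C; pin-transfer test compound or vehicle; incubate 24 h at 37C; add viability dye (30 min, 37C) and read fluorescence; add luciferase substrate (30 min, RT) and read luminescence.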

[3] = molecular target: Peroxisome proliferator-activated receptor gamma (Homo sapiens) (UniProt P37231); test: qHTS assay to identify small molecule agonists of the peroxisome proliferator-activated receptor gamma (PPARg) signaling pathway (AID 743094; active = well fitted activation curve with a large enough effect in the signal ratio in the repeat runs, not every such curve was filed as active; the % refers to the signal ratio); details: HEK293H PPARg-UAS-bla, beta-lactamase FRET ratio, 17 h; series mostly up to 57 µM
Method in brief: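 GeneBLAzer PPARg UAS-bla HEK293H cells carrying a stably integrated beta-lactamase reporter were pre-incubated 5 h at 37C, then exposed to compounds in DMSO for 17 h at 37C; LiveBLAzer B/G FRET substrate was added for 1 h at room temperature and fluorescence read.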

[4] = molecular target: Peroxisome proliferator-activated receptor gamma (Homo sapiens) (UniProt P37231); test: qHTS assay to identify small molecule antagonists of the peroxisome proliferator-activated receptor gamma (PPARg) signaling pathway (AID 743191; calls by dose curve; note: nearly all actives have a fitted effect of over 30% in size); details: HEK293H PPARg-UAS-bla, beta-lactamase ratio, antagonist, 17 h; series mostly up to 62.6 µM
Method in brief: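 Beta-lactamase reporter under UAS control in HEK293H PPARg-bla cells; compound treatment 17 h at 37C. Read-out: fluorescence intensity after 1 h room-temperature incubation with LiveBLAzer B/G FRET substrate.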

[5] = qHTS assay to identify small molecule antagonists of the peroxisome proliferator-activated receptor gamma (PPARg) signaling pathway - cell viability counter screen (AID 743194); details: PPARg-bla HEK293H viability, CellTiter-Glo luminescence, 17 h, co-treated with 50 nM rosiglitazone; series mostly up to 62.6 µM; note: nearly all actives have a fitted effect of over 55% in size
Method in brief: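 Viability was measured as CellTiter-Glo luminescence in GeneBLAzer PPARg UAS-bla HEK293H cells. These cells had been exposed 17 h at 37 C to compounds together with rosiglitazone at 50 nM final, with the beta-lactamase readout taken in the same wells.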

[6] = qHTS assay for small molecule agonists of the antioxidant response element (ARE) signaling pathway - cell viability counter screen (AID 743203; calls by dose curve; note: nearly all actives have a fitted effect of over 55% in size; note: potency is the fitted concentration of half-maximal effect); details: ARE-bla HepG2 viability, CellTiter-Glo luminescence, 16 h; series mostly up to 73.3 µM
Method in brief: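 CellSensor ARE-bla HepG2 cells, 2,000 per well, rested 5 hrs at 37C/5% CO2, then exposed to compound in DMSO for 16 hrs; viability read as CellTiter-Glo luminescence after 30 min at room temperature, in the reporter wells.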

[7] = qHTS assay for small molecule activators of the heat shock response signaling pathway - cell viability counter screen (AID 743209); details: HSE-bla HeLa viability, CellTiter-Glo luminescence, 5 h; series mostly up to 62.6 µM; note: nearly all actives have a fitted effect of over 50% in size
Method in brief: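 CellSensor HSE-bla HeLa cells, plated overnight at 37 C/5% CO2, were exposed to compounds in DMSO for 5 h at 37 C. Viability was then read in the same wells by CellTiter-Glo luminescence after 30 min at room temperature.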

[8] = qHTS assay for small molecule activators of the heat shock response signaling pathway (AID 743210; active = well fitted activation curve with a large enough effect in the signal ratio in the repeat runs, with a control signal flat, not every such curve was filed as active; the % refers to the signal ratio;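 note: HeLa cells with beta-lactamase reporter driven by heat shock elements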); details: HeLa HSE-bla reporter, beta-lactamase ratio, 5 h; series mostly up to 62.6 µM
Method in brief: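 HeLa HSE-bla cells, overnight plating; cpd in DMSO 5 h, 37 C; LiveBLAzer B/G FRET substrate 2.5 h RT; fluorescence intensity read.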

[9] = qHTS assay to identify small molecule that activate the aryl hydrocarbon receptor (AhR) signaling pathway - cell viability counter screen (AID 743086); details: HepG2-AhR-luc viability, CellTiter-Fluor, 24 h; series mostly up to 70.3 µM; note: nearly all actives have a fitted effect of over 45% in size; note: potency is the fitted concentration of half-maximal effect;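 for viability change, negative = cytotoxic: HepG2 liver cells carrying the AhR DRE luciferase reporter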
Method in brief: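 Cytotoxicity counter screen: CellTiter-Fluor signal (30 min, 37 C) in 4000 HepG2 cells/well carrying the DRE-luciferase reporter, following 24 h compound exposure at 37 C.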

[10] = qHTS assay for small molecule agonists of the antioxidant response element (ARE) signaling pathway (AID 743202; active = well fitted activation curve with a large enough effect in the signal ratio in the repeat runs, not every such curve was filed as active; the % refers to the signal ratio; note: potency is the fitted concentration of half-maximal effect); details: HepG2 ARE-bla reporter, beta-lactamase FRET, 16 h; series mostly up to 73.3 µM
Method in brief: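 Quantitative high-throughput format in HepG2 cells bearing an integrated ARE-beta-lactamase reporter. Compound exposure lasted 16 h at 37 C, and fluorescence was read 2 h after adding LiveBLAzer B/G substrate at room temperature.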
% is set by controls: 0 for no effect and ±100 for the full control effect.

Sequence of Peroxisome proliferator-activated receptor gamma (Homo sapiens) (P37231 whole entry, looked up): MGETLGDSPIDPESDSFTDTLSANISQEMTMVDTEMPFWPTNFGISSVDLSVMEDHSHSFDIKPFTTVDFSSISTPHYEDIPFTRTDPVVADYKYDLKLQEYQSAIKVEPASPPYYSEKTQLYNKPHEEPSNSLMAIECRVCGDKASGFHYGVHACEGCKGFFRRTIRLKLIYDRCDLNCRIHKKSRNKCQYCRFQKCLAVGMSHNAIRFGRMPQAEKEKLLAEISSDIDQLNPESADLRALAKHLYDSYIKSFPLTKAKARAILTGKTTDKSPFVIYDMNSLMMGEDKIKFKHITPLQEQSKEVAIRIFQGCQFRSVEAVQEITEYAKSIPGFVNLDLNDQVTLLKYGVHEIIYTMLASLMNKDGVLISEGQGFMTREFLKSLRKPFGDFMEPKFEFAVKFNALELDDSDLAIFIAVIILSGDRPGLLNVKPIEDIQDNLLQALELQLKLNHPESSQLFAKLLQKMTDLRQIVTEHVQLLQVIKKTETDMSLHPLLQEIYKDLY
Sequence of Aryl hydrocarbon receptor (Homo sapiens) (P35869 whole entry, looked up): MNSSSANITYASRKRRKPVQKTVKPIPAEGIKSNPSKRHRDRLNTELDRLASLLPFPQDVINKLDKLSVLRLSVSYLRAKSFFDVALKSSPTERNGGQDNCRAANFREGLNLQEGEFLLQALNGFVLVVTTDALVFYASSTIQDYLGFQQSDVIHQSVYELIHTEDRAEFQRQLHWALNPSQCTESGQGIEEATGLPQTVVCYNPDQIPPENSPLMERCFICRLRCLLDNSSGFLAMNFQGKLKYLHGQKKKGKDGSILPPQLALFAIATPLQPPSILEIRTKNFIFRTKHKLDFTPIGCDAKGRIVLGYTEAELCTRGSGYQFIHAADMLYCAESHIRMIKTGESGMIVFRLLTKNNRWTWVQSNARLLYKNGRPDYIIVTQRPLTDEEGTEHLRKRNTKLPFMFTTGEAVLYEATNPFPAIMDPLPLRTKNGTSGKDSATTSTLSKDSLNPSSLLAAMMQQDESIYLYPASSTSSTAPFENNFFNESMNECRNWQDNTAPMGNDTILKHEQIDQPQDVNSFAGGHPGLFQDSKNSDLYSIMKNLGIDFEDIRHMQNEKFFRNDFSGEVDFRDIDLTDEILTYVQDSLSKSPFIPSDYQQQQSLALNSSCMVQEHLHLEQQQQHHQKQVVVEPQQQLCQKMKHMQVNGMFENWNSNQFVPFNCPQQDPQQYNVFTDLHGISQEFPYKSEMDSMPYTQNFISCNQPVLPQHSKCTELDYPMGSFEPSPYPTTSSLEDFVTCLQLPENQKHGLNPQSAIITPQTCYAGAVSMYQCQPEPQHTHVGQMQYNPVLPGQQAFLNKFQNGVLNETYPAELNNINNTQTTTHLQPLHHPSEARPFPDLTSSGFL

OCCOc1ccc(OCCO)cc1
inactive: Potency [1] | Potency [2] | outcome [3] | Potency [4] | outcome [5] | Potency [6] | outcome [7] | outcome [8]

CC(C)(c1ccc(O)cc1)c1ccc(O)cc1
active: Potency [2] 32.2 µM | Potency [10] 27 µM and 17.5 µM
inactive: Potency [1] | Potency [9] | outcome [5] | Potency [6] | outcome [7]

N=C(N)c1ccc(OCCCOc2ccc(C(=N)N)cc2)cc1
inactive: Potency [1] | Potency [2] | outcome [3] | Potency [4] | outcome [5] | Potency [6] | outcome [7]

CN(C)CCCN1c2ccccc2CCc2ccc(Cl)cc21
active: Potency [1] 48.6 µM | Potency [9] 27.3 µM | Potency [6] 43.3 µM
inactive: Potency [2] | Potency [10] | outcome [7] | outcome [8]

NCCCNCCSP(=O)(O)O
inactive: Potency [1] | Potency [2] | outcome [3] | ratio activity, negative = inhibition [4] -8.68% [at 13.2 µM] | activity change, negative = cytotoxicity [5] -6.69% [at 13.2 µM] | viability change, negative = cytotoxic [6] 1.31% [at 8.36 µM] | activity change, negative = cytotoxicity [7] 4.97% [at 13.2 µM] | activation [8] -0.51% [at 13.2 µM]

CCCCC/C=C\CCC=O
inactive: Potency [1] | Potency [2] | Potency [9] | outcome [3] | outcome [5] | Potency [6] | outcome [7] | outcome [8]

CCC(C)C1CCCCC1=O (centres undefined)
inactive: Potency [1] | Potency [2] | outcome [3] | Potency [4] | outcome [5] | Potency [10] | Potency [6] | outcome [7] | outcome [8]

CC(C)CNCC(C)C
inactive: Potency [1] | Potency [2] | Potency [9] | outcome [5] | Potency [10] | Potency [6] | outcome [7]

CCN(CC)CCNC(=O)c1cc(S(C)(=O)=O)ccc1OC
inactive: Potency [1] | Potency [2] | outcome [3] | Potency [4] | outcome [5] | Potency [10] | Potency [6]

NS(=O)(=O)c1ccccc1Cl
inactive: Potency [1] | Potency [2] | Potency [9] | outcome [3] | Potency [6] | outcome [7] | outcome [8]

Oc1ccc(C2CNCCc3c2cc(O)c(O)c3Cl)cc1 (centres undefined)
inactive: Potency [1] | Potency [2] | Potency [9] | outcome [3] | outcome [5] | Potency [6] | outcome [8]

CCN1CCC[C@H]1CNC(=O)c1c(O)c(Cl)cc(Cl)c1OC
inactive: Potency [1] | Potency [2] | Potency [9] | outcome [5] | Potency [6] | outcome [7] | outcome [8]
